Targets with a hit are over-represented here; the source holds about 8,800 in all. About 0.5% of all pairs of compound and target were hits. A number with no mark means an inactive call.
How the values were obtained:
Assay in all cases: log2 fold change, soluble protein after heating vs DMSO (PISA); higher = thermal stabilisation; K562 lysate, 10 uM; active = over 0.2 and 3.5 SD of the protein, either way, in both replicates (recomputed)
[1] = compound: Cc1cn(-c2cc(NC(=O)c3ccc(C)c(Nc4nccc(-c5cccnc5)n4)c3)cc(C(F)(F)F)c2)cn1 [nilotinib]
Procedure, shortened: (§1)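 Dounce homogenisation of K562 pellets in PBS pH 7.4 with 1 mM MgCl2 produced a crude extract, used at 1 mg/mL protein. Exposure to 10 μM compound lasted 30 min, and aliquots were then heated for 3 min across 48°C-58°C, pooled and brought to 0.5% NP-40 at 4°C. The supernatant after 21,000xg for 90 min was quantified by TMTpro 16plex LC-MS/MS with channel sums equalised. Duplicate values are given as log-two fold change in thermal stability relative to solvent controls.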

[2] = compound: Cc1nc(Nc2n[nH]c3c2CN(C(=O)N[C@H](CN(C)C)c2ccccc2)C3(C)C)c2sccc2n1
Procedure, shortened: as §1

[3] = compound: Cc1nc(Nc2ncc(C(=O)Nc3c(C)cccc3Cl)s2)cc(N2CCN(CCO)CC2)n1 [dasatinib]
Procedure, shortened: as §1

[4] = compound: Cc1ncc(-c2ccnc(Nc3ccc(S(C)(=O)=O)cc3)n2)n1C(C)C
Procedure, shortened: as §1

[5] = compound: Cn1cc(-c2ccc3c(c2)CCN3C(=O)Cc2cccc(C(F)(F)F)c2)c2c(N)ncnc21
Procedure, shortened: as §1

[6] = compound: Cn1cc(CNCC2CCN(c3ncc(C(=O)NO)cn3)CC2)c2ccccc21 [quisinostat]
Procedure, shortened: as §1

[7] = compound: Cn1cncc1[C@@](N)(c1ccc(Cl)cc1)c1ccc2c(c1)c(-c1cccc(Cl)c1)cc(=O)n2C [tipifarnib]
Procedure, shortened: as §1

[8] = compound: NC(=O)Nc1cc(-c2cccc(F)c2)sc1C(=O)N[C@H]1CCCNC1
Procedure, shortened: as §1

[9] = compound: NC(=O)c1cnc(N[C@@H]2CCCC[C@@H]2N)nc1Nc1cccc(-n2nccn2)c1
Procedure, shortened: as §1

[10] = compound: NC1(c2ccc(-c3nc4ccn5c(=O)[nH]nc5c4cc3-c3ccccc3)cc2)CCC1
Procedure, shortened: as §1

MRPS12 (UniProt O15235)
log2 fold change [1]: -0.026
log2 fold change [2]: 0.061
log2 fold change [3]: -0.104
log2 fold change [4]: -0.041
log2 fold change [5]: -0.007
log2 fold change [6]: -0.051
log2 fold change [7]: -0.012
log2 fold change [8]: 0.01
log2 fold change [9]: 0.018
log2 fold change [10]: 0.063

NUP93 (UniProt Q8N1F7)
log2 fold change [1]: -0.02
log2 fold change [2]: 0.001
log2 fold change [3]: -0.098
log2 fold change [4]: -0.006
log2 fold change [5]: 0.031
log2 fold change [6]: 0.037
log2 fold change [7]: -0.04
log2 fold change [8]: 0.021
log2 fold change [9]: 0.018
log2 fold change [10]: -0.005

PAFAH1B3 (UniProt Q15102)
log2 fold change [1]: 0.005
log2 fold change [2]: 0.036
log2 fold change [3]: -0.057
log2 fold change [4]: -0.026
log2 fold change [5]: 0.03
log2 fold change [6]: 0.01
log2 fold change [7]: -0.01
log2 fold change [8]: -0.009
log2 fold change [9]: 0.031
log2 fold change [10]: 0.021

MTA2 (UniProt O94776)
log2 fold change [1]: 0.001
log2 fold change [2]: 0.017
log2 fold change [3]: -0.019
log2 fold change [4]: -0.011
log2 fold change [5]: 0.046
log2 fold change [6]: -0.062
log2 fold change [7]: -0.007
log2 fold change [8]: 0.03
log2 fold change [9]: -0.002
log2 fold change [10]: 0.001

NCKAP1L (UniProt P55160)
UniProt P55160, sequence (P55160 whole entry, looked up): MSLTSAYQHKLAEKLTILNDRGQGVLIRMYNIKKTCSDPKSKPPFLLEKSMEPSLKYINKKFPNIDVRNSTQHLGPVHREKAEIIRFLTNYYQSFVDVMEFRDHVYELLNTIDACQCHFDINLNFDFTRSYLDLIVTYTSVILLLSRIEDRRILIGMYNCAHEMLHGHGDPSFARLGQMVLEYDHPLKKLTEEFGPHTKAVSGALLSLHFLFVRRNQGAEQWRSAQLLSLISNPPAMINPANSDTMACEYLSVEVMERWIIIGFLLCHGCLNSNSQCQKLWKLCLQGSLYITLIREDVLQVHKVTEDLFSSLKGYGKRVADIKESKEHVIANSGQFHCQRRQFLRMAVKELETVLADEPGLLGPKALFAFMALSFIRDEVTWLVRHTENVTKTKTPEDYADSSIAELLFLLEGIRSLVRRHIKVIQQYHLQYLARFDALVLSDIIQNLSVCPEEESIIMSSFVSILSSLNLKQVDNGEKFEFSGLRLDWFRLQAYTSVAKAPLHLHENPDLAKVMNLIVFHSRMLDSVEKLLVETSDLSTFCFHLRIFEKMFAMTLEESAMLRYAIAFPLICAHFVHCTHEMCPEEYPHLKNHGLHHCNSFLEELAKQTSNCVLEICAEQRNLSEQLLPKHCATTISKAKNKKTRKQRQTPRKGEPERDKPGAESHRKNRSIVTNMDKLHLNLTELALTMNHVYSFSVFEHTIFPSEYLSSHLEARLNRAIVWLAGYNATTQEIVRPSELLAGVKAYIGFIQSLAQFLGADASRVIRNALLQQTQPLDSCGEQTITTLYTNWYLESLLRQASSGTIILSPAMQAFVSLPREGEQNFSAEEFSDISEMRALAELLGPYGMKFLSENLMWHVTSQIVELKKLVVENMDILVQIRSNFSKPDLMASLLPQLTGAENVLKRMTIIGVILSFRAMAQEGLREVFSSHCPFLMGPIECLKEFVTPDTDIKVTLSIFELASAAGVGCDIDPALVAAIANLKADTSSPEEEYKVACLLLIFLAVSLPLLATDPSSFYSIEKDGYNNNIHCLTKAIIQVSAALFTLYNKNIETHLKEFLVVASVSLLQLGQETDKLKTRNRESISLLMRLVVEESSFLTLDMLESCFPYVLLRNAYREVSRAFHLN
log2 fold change [1]: 0.001
log2 fold change [2]: -0.017
log2 fold change [3]: -0.034
log2 fold change [4]: 0.072
log2 fold change [5]: 0.005
log2 fold change [6]: -0.034
log2 fold change [7]: 0.032
log2 fold change [8]: 0.055
log2 fold change [9]: 0.017
log2 fold change [10]: 0.023

NAA38 isoform 2 (UniProt Q9BRA0)
log2 fold change [1]: -0.024
log2 fold change [2]: 0.059
log2 fold change [3]: -0.014
log2 fold change [4]: -0.007
log2 fold change [5]: 0.001
log2 fold change [6]: 0.03
log2 fold change [7]: -0.03
log2 fold change [8]: 0.027
log2 fold change [9]: 0.016
log2 fold change [10]: -0.019

MYOM1 (UniProt P52179)
UniProt P52179, sequence (P52179 whole entry, looked up): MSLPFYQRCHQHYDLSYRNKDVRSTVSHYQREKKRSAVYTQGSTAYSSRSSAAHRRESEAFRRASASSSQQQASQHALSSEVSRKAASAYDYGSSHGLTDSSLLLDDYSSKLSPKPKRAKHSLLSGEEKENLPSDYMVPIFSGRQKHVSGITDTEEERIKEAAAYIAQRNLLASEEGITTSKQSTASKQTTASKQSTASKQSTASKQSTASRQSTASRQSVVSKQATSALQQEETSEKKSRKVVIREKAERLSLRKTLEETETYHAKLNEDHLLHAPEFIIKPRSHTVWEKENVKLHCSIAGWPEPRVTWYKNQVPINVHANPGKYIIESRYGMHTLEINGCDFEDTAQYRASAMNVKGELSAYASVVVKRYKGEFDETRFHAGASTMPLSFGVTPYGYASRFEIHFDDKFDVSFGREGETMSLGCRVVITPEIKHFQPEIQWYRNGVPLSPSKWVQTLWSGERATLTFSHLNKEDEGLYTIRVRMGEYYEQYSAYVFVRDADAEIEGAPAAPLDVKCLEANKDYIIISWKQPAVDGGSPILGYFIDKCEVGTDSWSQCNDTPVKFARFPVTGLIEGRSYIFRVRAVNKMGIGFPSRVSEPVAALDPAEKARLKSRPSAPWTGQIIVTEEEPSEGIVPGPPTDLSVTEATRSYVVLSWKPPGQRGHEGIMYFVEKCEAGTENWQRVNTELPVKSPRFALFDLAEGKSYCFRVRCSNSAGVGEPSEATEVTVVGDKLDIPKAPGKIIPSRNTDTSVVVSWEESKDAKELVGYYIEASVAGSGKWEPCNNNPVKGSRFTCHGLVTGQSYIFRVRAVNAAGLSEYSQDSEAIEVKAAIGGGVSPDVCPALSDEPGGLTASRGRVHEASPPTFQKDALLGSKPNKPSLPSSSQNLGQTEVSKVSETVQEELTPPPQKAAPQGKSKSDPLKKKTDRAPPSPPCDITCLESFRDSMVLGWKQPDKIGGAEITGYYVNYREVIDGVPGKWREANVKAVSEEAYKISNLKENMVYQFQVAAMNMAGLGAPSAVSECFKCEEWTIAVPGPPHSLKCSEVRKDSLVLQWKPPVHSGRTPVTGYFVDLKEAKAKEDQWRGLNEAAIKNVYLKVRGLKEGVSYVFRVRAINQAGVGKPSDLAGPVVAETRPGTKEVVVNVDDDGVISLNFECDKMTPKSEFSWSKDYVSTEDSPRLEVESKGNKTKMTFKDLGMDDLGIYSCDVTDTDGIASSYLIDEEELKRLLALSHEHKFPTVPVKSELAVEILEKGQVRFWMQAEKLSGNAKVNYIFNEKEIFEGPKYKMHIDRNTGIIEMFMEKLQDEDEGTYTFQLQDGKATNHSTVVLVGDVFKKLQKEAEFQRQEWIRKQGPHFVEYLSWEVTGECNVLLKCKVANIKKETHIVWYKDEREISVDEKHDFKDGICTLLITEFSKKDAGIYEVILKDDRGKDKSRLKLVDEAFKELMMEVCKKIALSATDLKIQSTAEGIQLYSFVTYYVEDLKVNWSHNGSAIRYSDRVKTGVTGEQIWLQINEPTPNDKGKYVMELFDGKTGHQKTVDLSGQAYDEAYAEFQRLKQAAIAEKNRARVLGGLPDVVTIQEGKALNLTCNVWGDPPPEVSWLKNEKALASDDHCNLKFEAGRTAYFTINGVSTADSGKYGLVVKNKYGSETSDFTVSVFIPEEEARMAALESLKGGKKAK
log2 fold change [1]: -0.127
log2 fold change [2]: -0.078
log2 fold change [3]: 0.058
log2 fold change [4]: 0.039
log2 fold change [5]: 0.023
log2 fold change [6]: 0.115
log2 fold change [7]: 0.01
log2 fold change [8]: 0.083
log2 fold change [9]: -0.016
log2 fold change [10]: -0.035

MYCBP2 (UniProt O75592)
log2 fold change [1]: 0.028
log2 fold change [2]: -0.013
log2 fold change [3]: -0.038
log2 fold change [4]: -0.013
log2 fold change [5]: 0.015
log2 fold change [6]: -0.116
log2 fold change [7]: -0.008
log2 fold change [8]: 0.019
log2 fold change [9]: 0.012
log2 fold change [10]: -0.013

NOB1 (UniProt Q9ULX3)
log2 fold change [1]: 0.018
log2 fold change [2]: -0.026
log2 fold change [3]: 0.004
log2 fold change [4]: -0.066
log2 fold change [5]: 0.044
log2 fold change [6]: 0.041
log2 fold change [7]: 0
log2 fold change [8]: 0.043
log2 fold change [9]: -0.018
log2 fold change [10]: 0.058

NUB1 (UniProt Q9Y5A7)
log2 fold change [1]: -0.021
log2 fold change [2]: 0.025
log2 fold change [3]: -0.03
log2 fold change [4]: 0.028
log2 fold change [5]: 0.014
log2 fold change [6]: 0.035
log2 fold change [7]: 0.003
log2 fold change [8]: 0.018
log2 fold change [9]: 0.004
log2 fold change [10]: -0.002

NUP133 (UniProt Q8WUM0)
UniProt Q8WUM0, sequence (Q8WUM0 whole entry, looked up): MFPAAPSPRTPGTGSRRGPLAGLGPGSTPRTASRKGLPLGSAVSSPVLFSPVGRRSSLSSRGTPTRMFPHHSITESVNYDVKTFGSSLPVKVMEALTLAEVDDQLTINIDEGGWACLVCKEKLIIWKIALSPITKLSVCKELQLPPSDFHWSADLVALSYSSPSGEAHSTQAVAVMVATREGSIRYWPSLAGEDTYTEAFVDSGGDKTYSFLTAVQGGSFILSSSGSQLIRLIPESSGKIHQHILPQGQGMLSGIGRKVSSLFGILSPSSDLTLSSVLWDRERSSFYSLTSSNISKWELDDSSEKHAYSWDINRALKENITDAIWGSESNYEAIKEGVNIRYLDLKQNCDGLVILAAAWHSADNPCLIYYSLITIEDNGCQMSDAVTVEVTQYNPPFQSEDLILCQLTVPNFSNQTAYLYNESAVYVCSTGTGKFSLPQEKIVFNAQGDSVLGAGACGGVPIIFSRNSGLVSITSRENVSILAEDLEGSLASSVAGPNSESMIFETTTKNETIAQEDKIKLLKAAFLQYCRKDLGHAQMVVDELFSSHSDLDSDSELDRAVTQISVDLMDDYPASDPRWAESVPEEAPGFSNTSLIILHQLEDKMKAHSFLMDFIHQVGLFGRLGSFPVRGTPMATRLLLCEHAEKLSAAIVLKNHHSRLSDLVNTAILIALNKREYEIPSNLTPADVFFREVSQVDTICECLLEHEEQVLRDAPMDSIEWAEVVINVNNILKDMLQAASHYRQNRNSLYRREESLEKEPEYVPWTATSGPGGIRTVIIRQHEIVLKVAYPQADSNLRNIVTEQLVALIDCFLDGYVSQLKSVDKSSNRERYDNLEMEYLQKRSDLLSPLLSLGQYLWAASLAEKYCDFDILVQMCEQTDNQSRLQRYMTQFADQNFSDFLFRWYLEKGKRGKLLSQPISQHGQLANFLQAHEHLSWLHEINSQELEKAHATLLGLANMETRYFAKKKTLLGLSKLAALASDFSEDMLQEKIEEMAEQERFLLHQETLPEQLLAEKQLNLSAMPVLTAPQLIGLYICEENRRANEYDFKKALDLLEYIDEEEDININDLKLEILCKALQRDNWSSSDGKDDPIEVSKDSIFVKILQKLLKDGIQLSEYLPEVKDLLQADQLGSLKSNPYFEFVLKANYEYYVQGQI
log2 fold change [1]: 0.023
log2 fold change [2]: -0.006
log2 fold change [3]: -0.026
log2 fold change [4]: 0.019
log2 fold change [5]: 0.056
log2 fold change [6]: -0.092
log2 fold change [7]: -0.039
log2 fold change [8]: 0.006
log2 fold change [9]: 0.005
log2 fold change [10]: -0.016

OSBP (UniProt P22059)
log2 fold change [1]: -0.073
log2 fold change [2]: 0.005
log2 fold change [3]: -0.221 (active)
log2 fold change [4]: -0.015
log2 fold change [5]: -0.011
log2 fold change [6]: 0
log2 fold change [7]: 0.042
log2 fold change [8]: 0.012
log2 fold change [9]: 0.031
log2 fold change [10]: 0.04

PANK4 (UniProt Q9NVE7)
log2 fold change [1]: 0.028
log2 fold change [2]: -0.006
log2 fold change [3]: -0.086
log2 fold change [4]: -0.006
log2 fold change [5]: 0.003
log2 fold change [6]: -0.054
log2 fold change [7]: 0.009
log2 fold change [8]: 0.038
log2 fold change [9]: -0.003
log2 fold change [10]: -0.045

NTMT1 (UniProt Q9BV86)
log2 fold change [1]: -0.033
log2 fold change [2]: -0.026
log2 fold change [3]: -0.053
log2 fold change [4]: 0.002
log2 fold change [5]: 0.047
log2 fold change [6]: -0.051
log2 fold change [7]: 0.012
log2 fold change [8]: 0.07
log2 fold change [9]: -0.049
log2 fold change [10]: -0.002

NMT1 (UniProt P30419)
log2 fold change [1]: -0.037
log2 fold change [2]: 0.044
log2 fold change [3]: 0.058
log2 fold change [4]: -0.016
log2 fold change [5]: -0.022
log2 fold change [6]: -0.065
log2 fold change [7]: 0.001
log2 fold change [8]: 0.007
log2 fold change [9]: -0.005
log2 fold change [10]: -0.057

MTOR (UniProt P42345)
log2 fold change [1]: 0.007
log2 fold change [2]: -0.022
log2 fold change [3]: -0.064
log2 fold change [4]: 0.001
log2 fold change [5]: 0.039
log2 fold change [6]: -0.067
log2 fold change [7]: 0.015
log2 fold change [8]: 0.04
log2 fold change [9]: 0.017
log2 fold change [10]: -0.033

MTA3 (UniProt Q9BTC8)
log2 fold change [1]: 0.034
log2 fold change [2]: -0.059
log2 fold change [3]: -0.005
log2 fold change [4]: -0.019
log2 fold change [5]: -0.017
log2 fold change [6]: -0.061
log2 fold change [7]: 0.009
log2 fold change [8]: 0.03
log2 fold change [9]: 0.005
log2 fold change [10]: -0.047

MRPL51 (UniProt Q4U2R6)
log2 fold change [1]: -0.029
log2 fold change [2]: -0.006
log2 fold change [3]: -0.056
log2 fold change [4]: -0.054
log2 fold change [5]: -0.055
log2 fold change [6]: 0.27 (active)
log2 fold change [7]: -0.003
log2 fold change [8]: 0.055
log2 fold change [9]: -0.003
log2 fold change [10]: 0.024

MTHFD1, A0A384N5Y3
log2 fold change [1]: 0.005
log2 fold change [2]: -0.018
log2 fold change [3]: -0.081
log2 fold change [4]: -0.008
log2 fold change [5]: 0.032
log2 fold change [6]: -0.044
log2 fold change [7]: -0.02
log2 fold change [8]: 0.039
log2 fold change [9]: 0.008
log2 fold change [10]: -0.017

NUCB2 (UniProt P80303)
log2 fold change [1]: -0.016
log2 fold change [2]: 0.015
log2 fold change [3]: 0.007
log2 fold change [4]: -0.019
log2 fold change [5]: -0.009
log2 fold change [6]: 0.016
log2 fold change [7]: 0.011
log2 fold change [8]: -0.003
log2 fold change [9]: -0.001
log2 fold change [10]: 0.014

NDUFAF5 (UniProt Q5TEU4)
log2 fold change [3]: 0.02
log2 fold change [5]: -0.061
log2 fold change [6]: -0.078
log2 fold change [8]: 0.114
log2 fold change [9]: -0.034
log2 fold change [10]: -0.042

ORC3 (UniProt Q9UBD5)
log2 fold change [1]: 0.038
log2 fold change [2]: -0.062
log2 fold change [4]: 0.059
log2 fold change [7]: -0.084
log2 fold change [9]: -0.053

MT-ATP8 (UniProt P03928)
UniProt P03928, sequence (P03928 whole entry, looked up): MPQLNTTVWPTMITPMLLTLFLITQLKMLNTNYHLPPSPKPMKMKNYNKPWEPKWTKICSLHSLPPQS
log2 fold change [1]: 0.055
log2 fold change [2]: 0.177
log2 fold change [4]: 0.214
log2 fold change [6]: 0.043
log2 fold change [7]: 0.085
log2 fold change [8]: 0.056
log2 fold change [9]: -0.067
log2 fold change [10]: -0.084

NSUN7 (UniProt Q8NE18)
log2 fold change [6]: -0.573 (active)
log2 fold change [8]: 0.01
log2 fold change [9]: 0.009
log2 fold change [10]: -0.031

MUC5AC (UniProt P98088)
log2 fold change [1]: 0.02
log2 fold change [2]: 0.048
log2 fold change [4]: 0.128
log2 fold change [7]: -0.593 (active)

NSA2 (UniProt O95478)
log2 fold change [1]: 0.102
log2 fold change [2]: -0.04
log2 fold change [3]: -0.323
log2 fold change [4]: -0.08
log2 fold change [5]: -0.113
log2 fold change [7]: -0.004
log2 fold change [9]: 0.076
log2 fold change [10]: -0.15

NPLOC4 (UniProt I3L3I1)
log2 fold change [3]: 0.057
log2 fold change [5]: -0.116
log2 fold change [6]: -0.986 (active)
log2 fold change [8]: 0.196

NTMT1 (UniProt S4R338)
log2 fold change [9]: -0.027

PARD3B (UniProt Q8TEW8)
log2 fold change [3]: 0.051
log2 fold change [5]: -0.095
log2 fold change [10]: 0.174

PAPOLG (UniProt Q9BWT3)
log2 fold change [1]: 0.025
log2 fold change [2]: -0.025
log2 fold change [3]: -0.023
log2 fold change [4]: 0.031
log2 fold change [5]: 0.079
log2 fold change [6]: -0.056
log2 fold change [7]: 0.079
log2 fold change [8]: -0.054
log2 fold change [10]: 0.445

NR2C2 isoform 2 (UniProt P49116)
log2 fold change [3]: -0.033
log2 fold change [5]: 0.064
log2 fold change [6]: -0.054
log2 fold change [8]: 0.04
log2 fold change [9]: -0.025
log2 fold change [10]: -0.048

NSL1 (UniProt Q96IY1)
UniProt Q96IY1, sequence (Q96IY1 whole entry, looked up): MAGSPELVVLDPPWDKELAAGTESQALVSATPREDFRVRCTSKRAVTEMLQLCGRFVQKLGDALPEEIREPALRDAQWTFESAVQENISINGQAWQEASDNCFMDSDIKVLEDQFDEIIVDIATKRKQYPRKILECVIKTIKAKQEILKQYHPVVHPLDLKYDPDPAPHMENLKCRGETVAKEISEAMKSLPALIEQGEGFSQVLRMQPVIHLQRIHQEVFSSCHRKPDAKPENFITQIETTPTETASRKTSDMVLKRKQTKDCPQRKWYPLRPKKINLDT
log2 fold change [1]: -0.018
log2 fold change [2]: 0.005
log2 fold change [3]: -0.01
log2 fold change [4]: -0.014
log2 fold change [5]: 0
log2 fold change [6]: -0.009
log2 fold change [7]: 0.024
log2 fold change [8]: -0.003
log2 fold change [9]: 0.01
log2 fold change [10]: -0.007

MYBL2 (UniProt P10244)
UniProt P10244, sequence (P10244 whole entry, looked up): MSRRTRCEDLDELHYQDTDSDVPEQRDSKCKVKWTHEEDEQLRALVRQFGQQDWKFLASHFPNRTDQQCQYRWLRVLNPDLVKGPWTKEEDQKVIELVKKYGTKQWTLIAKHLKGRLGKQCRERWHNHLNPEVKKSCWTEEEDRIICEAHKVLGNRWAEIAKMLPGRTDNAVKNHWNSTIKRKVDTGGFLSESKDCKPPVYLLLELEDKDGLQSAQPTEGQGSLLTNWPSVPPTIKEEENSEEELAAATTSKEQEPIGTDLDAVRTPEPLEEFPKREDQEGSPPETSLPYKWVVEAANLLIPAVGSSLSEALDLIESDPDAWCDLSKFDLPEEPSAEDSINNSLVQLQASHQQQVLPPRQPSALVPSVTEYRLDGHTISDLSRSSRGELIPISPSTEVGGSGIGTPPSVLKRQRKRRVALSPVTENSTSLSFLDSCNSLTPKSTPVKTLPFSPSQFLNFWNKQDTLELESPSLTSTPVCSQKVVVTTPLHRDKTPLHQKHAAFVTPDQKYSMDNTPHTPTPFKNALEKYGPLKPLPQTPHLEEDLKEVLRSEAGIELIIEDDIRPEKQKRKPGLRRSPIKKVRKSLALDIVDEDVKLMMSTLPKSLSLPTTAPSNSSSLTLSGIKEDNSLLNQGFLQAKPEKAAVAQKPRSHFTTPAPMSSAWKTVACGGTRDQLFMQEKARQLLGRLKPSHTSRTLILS
log2 fold change [3]: -0.055
log2 fold change [5]: -0.012
log2 fold change [6]: -0.071
log2 fold change [8]: -0.021
log2 fold change [10]: -0.015

From the supplement of paper PMC10849652
